The campaign covered roughly 310,000 compounds. About 3,900 (1.3%) were called active. The sample holds actives, similar compounds and a random draw of the others, so the mix is not that of the screen.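 Rule for the calls: active = compounds whose thallium flux B-score, printed positive for inhibition, exceeds three library SD while starting fluorescence stays within three; inactive = the rest.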

Sequence of Potassium voltage-gated channel subfamily KQT member 1 (Homo sapiens) (P51787 whole entry, looked up): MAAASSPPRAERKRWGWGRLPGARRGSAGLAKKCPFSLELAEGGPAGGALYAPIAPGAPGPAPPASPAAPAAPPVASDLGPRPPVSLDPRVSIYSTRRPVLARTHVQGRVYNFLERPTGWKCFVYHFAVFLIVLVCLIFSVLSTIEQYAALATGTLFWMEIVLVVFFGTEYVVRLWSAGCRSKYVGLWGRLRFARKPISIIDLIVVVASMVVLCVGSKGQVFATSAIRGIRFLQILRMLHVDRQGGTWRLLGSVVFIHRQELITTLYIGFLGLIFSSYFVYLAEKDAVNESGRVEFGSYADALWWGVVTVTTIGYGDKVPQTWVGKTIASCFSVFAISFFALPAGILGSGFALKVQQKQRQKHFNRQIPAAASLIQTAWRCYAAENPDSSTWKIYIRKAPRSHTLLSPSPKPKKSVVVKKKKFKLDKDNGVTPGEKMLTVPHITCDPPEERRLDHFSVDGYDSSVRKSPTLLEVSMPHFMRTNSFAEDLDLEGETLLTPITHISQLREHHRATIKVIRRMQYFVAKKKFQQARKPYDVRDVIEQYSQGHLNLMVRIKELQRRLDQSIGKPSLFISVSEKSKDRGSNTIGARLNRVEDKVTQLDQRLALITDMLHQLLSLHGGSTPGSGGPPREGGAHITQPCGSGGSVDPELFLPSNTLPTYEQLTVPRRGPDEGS

This assay addresses Potassium voltage-gated channel subfamily KQT member 1 (Homo sapiens) (UniProt P51787). The experiment in a line: KCNQ1 potassium current blockers – cell-based, thallium flux, high-throughput, primary screen (AID 2642).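 Note: channel opened by potassium depolarization with thallium stimulus after 20 min compound exposure.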 Conditions: CHO-K1 KCNQ1, FluxOR thallium flux fluorescence, at 10 µM; stronger effect = higher value.
Regarding `COc1ccc(-c2nc3ccccc3c(=O)n2CCc2ccc(O)cc2)cc1`, the B-score result was “inactive”.
The entry for `Cc1ccc2nc(Nc3ccccc3)cc(C)c2c1` is “inactive”; for `Cc1cc(/C=C2/C(=N)N3C(=NC2=O)SN=C3S(C)(=O)=O)c(C)n1-c1ccccc1` it is “inactive”.
On to `COc1ccc(-c2nc(N)ncc2-c2ccc(Cl)cc2)c(O)c1`, for which the B-score result was “inactive”.
The entry for `COc1cc(OC)c(S(=O)(=O)Nc2ccccc2C(=O)O)cc1S(=O)(=O)Nc1ccccc1C(=O)O` is “inactive”; for `CC1CCC2(CC1)NC(=O)N(CC(=O)c1cccn1C)C2=O` (stereo not given) it is 7 (active).
Take `CC1CC(=S)Nc2ccccc2N1Cc1ccccc1` (stereo not given): the B-score entry was “inactive”.
The entry for `C/C(=N\NC(=O)Cc1ccccc1[N+](=O)[O-])c1cccnc1` is “inactive”.
The entry for `CN(C)NC(=O)c1csnc1-c1c(Cl)cccc1Cl` is “inactive”; for `O=C(Nc1ccc(Cl)c(Cl)c1)N1CC=C(c2ccccc2)CC1` it is 11 (active); for `COc1ccc(-c2cc(C(=O)Nc3ccccc3O)c3ccccc3n2)cc1` it is “inactive”.
On to `Cn1nccc1CNC(=O)c1ccnn1C`, for which the B-score entry was “inactive”.
For the molecule `CCOC(=O)CSC1=C(C#N)C(c2sccc2C)CC(=O)N1` (stereo not given), the B-score entry was “inactive”.
The figure for `Cc1cccc(NC(=S)Nc2ccc(Br)cc2)c1` is 6 (active); for `COC(=O)c1ccc(NCC(=O)c2ccccc2)cc1` it is “inactive”.
`Cc1nc(-c2ccc(Cl)cc2)sc1C1(C)CC(c2ccc(Br)cc2)=NO1` (stereo not given): the B-score result was “inactive”.
Regarding `COc1ccc(CCNc2cc(N3CCN(C(=O)c4ccccc4OC)CC3)ccc2[N+](=O)[O-])cc1OC`, the B-score result was “inactive”.
The entry for `Cc1ccccc1NC(=O)CNc1ccccc1N1CCCCC1` is “inactive”.
With `CCNS(=O)(=O)c1ccc(NC(=O)Nc2cccc(OC)c2)cc1`, the B-score entry was “inactive”.
The entry for `O=C(O)CC12CC3CC(C1)CC(n1ncc(NCc4ccc(F)cc4)c(Cl)c1=O)(C3)C2` is “inactive”; for `CC(C)(C)C(=O)N(Cc1ccccc1)c1ccccn1` it is “inactive”; for `CNC(=O)c1ccsc1NC(=O)c1ccc(S(=O)(=O)N2CCOCC2)cc1` it is “inactive”.
The figure for `C=CCn1c(-c2ccccc2OCC)n[nH]c1=S` is 6 (active).
The figure for `CC(=O)N(C1=C(Cl)C(=O)c2ccccc2C1=O)c1ccc(C(=O)O)cc1` is 17 (active); for `NC(=O)C1CCN(C(=O)c2cn(-c3ccccc3)nc2-c2cccnc2)CC1` it is “inactive”.
Take `CCn1c(SCC(=O)Nc2ccc(OC)c(OC)c2)nnc1-c1c[nH]c2ccccc12`: the B-score result was “inactive”.
The entry for `COC(=O)c1cc(NC(=O)c2ccco2)ccc1N1CCOCC1` is “inactive”.
The entry for `CCc1cc(=O)oc2cc(C)cc(OCC(=O)N3CCC[C@@H]3C(=O)O)c12` is “inactive”; for `CCc1ccc(-c2nn(-c3ccccc3)cc2CSC(=N)N)cc1` it is 14 (active).
The entry for `COc1ccc(CCNC(=O)CN(c2ccccc2)S(C)(=O)=O)cc1` is “inactive”.
`O=c1c2c(nc3cc(-c4cccc(Cl)c4)[nH]n13)CCCC2`: the B-score entry was “inactive”.
The entry for `CCC(C)[C@H](NC(=O)N1c2ccccc2NC(=O)[C@@H]1C(C)C)C(=O)N[C@@H](Cc1ccccc1)C(=O)O` (stereo not given in full) is “inactive”.
The figure for `Cc1cc(C)cc(N(CC(=O)N2CC=C(c3ccccc3)CC2)S(=O)(=O)c2c(C)noc2C)c1` is 6 (active); for `COc1ccc(/C=C(/NC(=O)c2ccc(C)cc2)c2nc3ccccc3[nH]2)cc1OC` it is “inactive”.
For `Fc1ccccc1COc1cccc2cccnc12`, the B-score entry is “inactive”.
The entry for `COc1cccc(N(CC(=O)NC2CCCC2)C(=O)Cn2nnc(-c3ccc(C)o3)n2)c1` is “inactive”.
Take `Cc1cc(Br)ccc1NC(=O)c1sc2ncn(CC(=O)N3CCN(c4ccccn4)CC3)c(=O)c2c1C`: the B-score result is “inactive”.
The entry for `CCCOc1cccc(C(=O)Nc2ccccc2C(=O)N2CCN(C)CC2)c1` is “inactive”; for `S=C(Nc1cccc(Cl)c1)Nc1ccc2cn[nH]c2c1` it is “inactive”; for `S=C(NCc1ccc(Cl)cc1)NC12CC3CC(CC(C3)C1)C2` it is 11 (active).
The entry for `N#Cc1cccc(Nc2c3c(nc4ccccc24)CCCC3)c1` is “inactive”; for `CC(C)(C)NS(=O)(=O)CC12CCC(CC1=O)C2(C)C` (stereo not given) it is “inactive”.
The entry for `CCC(O)C1CCN(Cc2cn(-c3ccc(OC)cc3)nc2-c2cccc(F)c2)CC1` (stereo not given) is “inactive”; for `CCOC(=O)C(C)Sc1nc2ccccc2c(=O)n1CC1CCCCC1` (stereo not given) it is 7 (active).
Turning to `CCOC(=O)c1ccc2c(c1)nc(C)n2CC`, the B-score result was “inactive”.
Take `S=C(NCc1ccco1)Nc1ccc2c(c1)OCCO2`: the B-score result is “inactive”.
The entry for `Cc1ccccc1C(=O)NNC(=O)CN1C(=O)c2ccccc2C1=O` is “inactive”.
The figure for `COc1ccc(C(CNC(=O)c2cccc(NS(=O)(=O)c3ccc(C)c(F)c3)c2)N2CCCC2)cc1` (stereo not given) is 8 (active); for `CN(C)/C=C(/C(=O)c1ccc(Cl)cc1)S(=O)(=O)c1ccccc1` it is “inactive”.
As for `Cc1cccc(NC(=O)c2cccnc2Cl)n1`, the B-score entry was “inactive”.
The entry for `COc1ccc(Nc2ncnc3sc(C)cc23)cc1` is “inactive”; for `COc1ccc(/C=C2/SC(=O)N(CCCCCC(=O)Nc3ccccc3C(=O)O)C2=S)cc1` it is 6 (active).
The entry for `S=C(NCc1ccc(Cl)cc1)NC1CCCCC1` is “inactive”.
`O=C(NC1CCC(O)CC1)c1ccccc1OCc1ccc(F)cc1` (stereo not given): the B-score result was “inactive”.
The figure for `COc1cccc(CNCCc2c[nH]c3ccccc23)c1OCc1ccccc1F` is 8 (active).
The entry for `CCOc1ccc(CN2CCN(CCCc3ccccc3)C(CCO)C2)cc1` (stereo not given) is “inactive”; for `N#C/C(=C/c1ccc(N2CCOCC2)o1)C(=O)N1CCOCC1` it is “inactive”; for `COc1ccc(S(=O)(=O)N(CC(=O)N/N=C/c2ccc(C(=O)O)cc2)Cc2ccccc2)cc1OC` it is “inactive”.
The entry for `COc1ccc(NC(=O)COc2ccc(C(=O)c3ccc(F)cc3)cc2)cc1S(N)(=O)=O` is “inactive”.
In the case of `CC1CCN(C(=S)NC(=O)c2ccccc2Br)CC1`, the B-score entry was “inactive”.
The entry for `c1ccc2sc(NN=C3CCCC3)nc2c1` is “inactive”; for `Cc1ccc(C(=O)c2c(NC(=O)c3ccncc3)sc3c2CCCC3)cc1` it is “inactive”; for `COc1ccc(-c2csc3ncnc(N4CCN(S(=O)(=O)c5ccccc5C#N)CC4)c23)cc1` it is “inactive”.
The figure for `COc1ccc(S(=O)(=O)NCCCCOc2ccc(Cl)cc2)cc1` is 9 (active); for `COc1ccc(NC(C)=O)cc1NC(=O)CN1CCN(C2c3ccccc3-c3ccccc32)CC1` it is “inactive”.
The entry for `COc1ccc(CC(=O)OC(C)C(=O)Nc2ccc(S(N)(=O)=O)cc2)cc1` (stereo not given) is “inactive”; for `C=CCSc1nc(N)cc(=O)[nH]1` it is “inactive”.
As for `O=C(Nc1cccc(S(=O)(=O)Nc2ccc(Cl)cc2)c1)c1ccc2c(c1)OCCO2`, the B-score result is “inactive”.
The entry for `Cc1ccc(C(=O)NCC(=O)NCc2cc(=O)n(C)c(=O)n2C)cc1` is “inactive”.
The entry for `Fc1ccc(/C=N/n2c(COc3ccccc3)n[nH]c2=S)cc1` is “inactive”.
